# Test results taken from the supplement of paper PMC12282887.
# ± gives the standard deviation of the averaged measurements.
# Assays:
# Test in all cases: promoter activity interaction Z-score (Lux/OD deviation from empty-vector control); higher = stronger promoter induction by the compound
# [1] = test system: E. coli BW25113 acrABp lux reporter
# Outline: (§1)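 Wild-type E. coli BW25113 and three single-gene deletion strains, each carrying a low-copy luxCDABE promoter reporter, were grown at 37°C in 40 µl LB Lennox per well of a 384-well plate. Every compound was applied at four 1:2 dilutions in biological duplicates, and OD600 and luminescence were read every 30 min for 12 h. Integration covered 0–8 h for wild type and 1–9 h for deletion strains, and wells under 10% of the median growth value were removed. Scores are Z-transformed residuals of growth-normalised luminescence fitted against a control.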
# [2] = test system: E. coli BW25113 marRABp lux reporter
# Outline: as §1
# [3] = test system: E. coli BW25113 micFp lux reporter
# Outline: as §1
# [4] = test system: E. coli BW25113 ompFp lux reporter
# Outline: as §1
# [5] = test system: E. coli BW25113 robp lux reporter
# Outline: as §1
# [6] = test system: E. coli BW25113 soxSp lux reporter
# Outline: as §1
# [7] = test system: E. coli BW25113 tolCp lux reporter
# Outline: as §1
# [8] = 7 µg/ml, genetic background: wild type
# [9] = 7 µg/ml, genetic background: ΔmarA
# [10] = 7 µg/ml, genetic background: Δrob
# [11] = 7 µg/ml, genetic background: ΔsoxS
# [12] = 14 µg/ml, genetic background: wild type
# [13] = 14 µg/ml, genetic background: ΔmarA
# [14] = 14 µg/ml, genetic background: Δrob
# [15] = 14 µg/ml, genetic background: ΔsoxS
# [16] = 28 µg/ml, genetic background: wild type
# [17] = 28 µg/ml, genetic background: ΔmarA
# [18] = 28 µg/ml, genetic background: Δrob
# [19] = 28 µg/ml, genetic background: ΔsoxS
# [20] = 56.1 µg/ml, genetic background: wild type
# [21] = 56.1 µg/ml, genetic background: ΔmarA
# [22] = 56.1 µg/ml, genetic background: Δrob
# [23] = 56.1 µg/ml, genetic background: ΔsoxS
# [24] = 14.6 µg/ml, genetic background: wild type
# [25] = 14.6 µg/ml, genetic background: ΔmarA
# [26] = 14.6 µg/ml, genetic background: Δrob
# [27] = 14.6 µg/ml, genetic background: ΔsoxS
# [28] = 29.3 µg/ml, genetic background: wild type
# [29] = 29.3 µg/ml, genetic background: ΔmarA
# [30] = 29.3 µg/ml, genetic background: Δrob
# [31] = 29.3 µg/ml, genetic background: ΔsoxS
# [32] = 58.6 µg/ml, genetic background: wild type
# [33] = 58.6 µg/ml, genetic background: ΔmarA
# [34] = 58.6 µg/ml, genetic background: Δrob
# [35] = 58.6 µg/ml, genetic background: ΔsoxS
# [36] = 117.2 µg/ml, genetic background: wild type
# [37] = 117.2 µg/ml, genetic background: ΔmarA
compound,measurement,setting,value
COc1cc(NS(=O)(=O)c2ccc(N)cc2)ncn1 [Sulfamonomethoxine],promoter activity interaction Z-score,[1]; [8],-0.0629 ± 0.12
same,promoter activity interaction Z-score,[1]; [9],-0.0827 ± 0.19
same,promoter activity interaction Z-score,[1]; [10],-0.194 ± 0.069
same,promoter activity interaction Z-score,[1]; [11],-0.131 ± 0.45
same,promoter activity interaction Z-score,[1]; [12],-0.0954 ± 0.051
same,promoter activity interaction Z-score,[1]; [13],0.444 ± 0.69
same,promoter activity interaction Z-score,[1]; [14],0.0478 ± 0.2
same,promoter activity interaction Z-score,[1]; [15],-0.102 ± 0.4
same,promoter activity interaction Z-score,[1]; [16],0.289 ± 0.03
same,promoter activity interaction Z-score,[1]; [17],0.686 ± 0.39
same,promoter activity interaction Z-score,[1]; [18],0.139 ± 0.014
same,promoter activity interaction Z-score,[1]; [19],-0.0503 ± 0.27
same,promoter activity interaction Z-score,[1]; [20],0.594 ± 0.059
same,promoter activity interaction Z-score,[1]; [21],1.43 ± 0.56
same,promoter activity interaction Z-score,[1]; [22],1.32 ± 0.6
same,promoter activity interaction Z-score,[1]; [23],0.654 ± 0.63
same,promoter activity interaction Z-score,[2]; [8],0.165 ± 0.29
same,promoter activity interaction Z-score,[2]; [9],0.199 ± 0.22
same,promoter activity interaction Z-score,[2]; [10],0.0754 ± 0.022
same,promoter activity interaction Z-score,[2]; [11],-0.0457 ± 0.27
same,promoter activity interaction Z-score,[2]; [12],0.419 ± 0.21
same,promoter activity interaction Z-score,[2]; [13],0.246 ± 0.58
same,promoter activity interaction Z-score,[2]; [14],-0.0243 ± 0.36
same,promoter activity interaction Z-score,[2]; [15],-0.0217 ± 0.15
same,promoter activity interaction Z-score,[2]; [16],0.52 ± 0.32
same,promoter activity interaction Z-score,[2]; [17],0.729 ± 0.45
same,promoter activity interaction Z-score,[2]; [18],0.602 ± 0.038
same,promoter activity interaction Z-score,[2]; [19],0.101 ± 0.14
same,promoter activity interaction Z-score,[2]; [20],1.09 ± 0.8
same,promoter activity interaction Z-score,[2]; [21],1.14 ± 0.16
same,promoter activity interaction Z-score,[2]; [22],1.18 ± 0.4
same,promoter activity interaction Z-score,[2]; [23],1.04 ± 0.46
same,promoter activity interaction Z-score,[3]; [8],-0.11 ± 0.081
same,promoter activity interaction Z-score,[3]; [9],-0.104 ± 0.066
same,promoter activity interaction Z-score,[3]; [10],0.00985 ± 0.087
same,promoter activity interaction Z-score,[3]; [11],-0.0124 ± 0.09
same,promoter activity interaction Z-score,[3]; [12],0.129 ± 0.024
same,promoter activity interaction Z-score,[3]; [13],-0.112 ± 0.13
same,promoter activity interaction Z-score,[3]; [14],-0.0554 ± 0.081
same,promoter activity interaction Z-score,[3]; [15],0.0346 ± 0.00076
same,promoter activity interaction Z-score,[3]; [16],-0.113 ± 0.28
same,promoter activity interaction Z-score,[3]; [17],0.0381 ± 0.13
same,promoter activity interaction Z-score,[3]; [18],-0.0788 ± 0.15
same,promoter activity interaction Z-score,[3]; [19],-0.00695 ± 0.03
same,promoter activity interaction Z-score,[3]; [20],0.345 ± 0.27
same,promoter activity interaction Z-score,[3]; [21],-0.0779 ± 0.035
same,promoter activity interaction Z-score,[3]; [22],0.446 ± 0.3
same,promoter activity interaction Z-score,[3]; [23],0.145 ± 0.15
same,promoter activity interaction Z-score,[4]; [8],0.897 ± 1
same,promoter activity interaction Z-score,[4]; [9],0.44 ± 0.78
same,promoter activity interaction Z-score,[4]; [10],0.229 ± 0.2
same,promoter activity interaction Z-score,[4]; [11],0.152 ± 0.17
same,promoter activity interaction Z-score,[4]; [12],0.907 ± 0.69
same,promoter activity interaction Z-score,[4]; [13],0.36 ± 0.52
same,promoter activity interaction Z-score,[4]; [14],0.708 ± 0.82
same,promoter activity interaction Z-score,[4]; [15],0.102 ± 0.078
same,promoter activity interaction Z-score,[4]; [16],1.05 ± 0.98
same,promoter activity interaction Z-score,[4]; [17],1.11 ± 0.74
same,promoter activity interaction Z-score,[4]; [18],0.731 ± 0.18
same,promoter activity interaction Z-score,[4]; [19],0.341 ± 0.13
same,promoter activity interaction Z-score,[4]; [20],2.04 ± 0.99
same,promoter activity interaction Z-score,[4]; [21],2.09 ± 0.78
same,promoter activity interaction Z-score,[4]; [22],2.95 ± 1.7
same,promoter activity interaction Z-score,[4]; [23],1.94 ± 0.43
same,promoter activity interaction Z-score,[5]; [8],1.09 ± 0.49
same,promoter activity interaction Z-score,[5]; [9],0.0134 ± 0.083
same,promoter activity interaction Z-score,[5]; [10],-0.027 ± 0.51
same,promoter activity interaction Z-score,[5]; [11],-0.114 ± 0.21
same,promoter activity interaction Z-score,[5]; [12],1.2 ± 0.46
same,promoter activity interaction Z-score,[5]; [13],-0.0907 ± 0.34
same,promoter activity interaction Z-score,[5]; [14],0.416 ± 0.81
same,promoter activity interaction Z-score,[5]; [15],-0.326 ± 0.46
same,promoter activity interaction Z-score,[5]; [16],0.911 ± 0.12
same,promoter activity interaction Z-score,[5]; [17],1.16 ± 0.43
same,promoter activity interaction Z-score,[5]; [18],0.643 ± 0.1
same,promoter activity interaction Z-score,[5]; [19],0.227 ± 0.12
same,promoter activity interaction Z-score,[5]; [20],2 ± 0.41
same,promoter activity interaction Z-score,[5]; [21],2.2238 ± 0.0018
same,promoter activity interaction Z-score,[5]; [22],1.45 ± 0.23
same,promoter activity interaction Z-score,[5]; [23],1.99 ± 0.18
same,promoter activity interaction Z-score,[6]; [8],-0.238 ± 0.08
same,promoter activity interaction Z-score,[6]; [9],-0.23 ± 0.096
same,promoter activity interaction Z-score,[6]; [10],-0.34 ± 0.09
same,promoter activity interaction Z-score,[6]; [11],-0.327 ± 0.54
same,promoter activity interaction Z-score,[6]; [12],-0.126 ± 0.13
same,promoter activity interaction Z-score,[6]; [13],-0.374 ± 0.052
same,promoter activity interaction Z-score,[6]; [14],-0.287 ± 0.064
same,promoter activity interaction Z-score,[6]; [15],-0.322 ± 0.51
same,promoter activity interaction Z-score,[6]; [16],-0.403 ± 0.15
same,promoter activity interaction Z-score,[6]; [17],-0.289 ± 0.029
same,promoter activity interaction Z-score,[6]; [18],-0.503 ± 0.07
same,promoter activity interaction Z-score,[6]; [19],-0.224 ± 0.42
same,promoter activity interaction Z-score,[6]; [20],-0.28 ± 0.14
same,promoter activity interaction Z-score,[6]; [21],-0.0803 ± 0.1
same,promoter activity interaction Z-score,[6]; [22],-0.502 ± 0.17
same,promoter activity interaction Z-score,[6]; [23],-0.113 ± 0.36
same,promoter activity interaction Z-score,[7]; [8],-0.23 ± 0.84
same,promoter activity interaction Z-score,[7]; [9],0.608 ± 0.35
same,promoter activity interaction Z-score,[7]; [10],0.27 ± 0.051
same,promoter activity interaction Z-score,[7]; [11],-0.223 ± 1.2
same,promoter activity interaction Z-score,[7]; [12],1.12 ± 0.49
same,promoter activity interaction Z-score,[7]; [13],-0.382 ± 0.79
same,promoter activity interaction Z-score,[7]; [14],-0.826 ± 0.66
same,promoter activity interaction Z-score,[7]; [15],0.183 ± 1.1
same,promoter activity interaction Z-score,[7]; [16],-0.0377 ± 0.24
same,promoter activity interaction Z-score,[7]; [17],1.63 ± 0.99
same,promoter activity interaction Z-score,[7]; [18],-0.142 ± 0.15
same,promoter activity interaction Z-score,[7]; [19],0.453 ± 0.22
same,promoter activity interaction Z-score,[7]; [20],0.726 ± 1
same,promoter activity interaction Z-score,[7]; [21],0.457 ± 1.5
same,promoter activity interaction Z-score,[7]; [22],-0.189 ± 0.24
same,promoter activity interaction Z-score,[7]; [23],0.283 ± 0.55
c1ccc2[nH]ccc2c1 [Indole],promoter activity interaction Z-score,[1]; [24],0.275 ± 0.27
same,promoter activity interaction Z-score,[1]; [25],0.599 ± 0.24
same,promoter activity interaction Z-score,[1]; [26],0.275 ± 0.17
same,promoter activity interaction Z-score,[1]; [27],0.000826 ± 0.08
same,promoter activity interaction Z-score,[1]; [28],0.165 ± 0.071
same,promoter activity interaction Z-score,[1]; [29],0.0409 ± 0.28
same,promoter activity interaction Z-score,[1]; [30],0.281 ± 0.18
same,promoter activity interaction Z-score,[1]; [31],0.463 ± 0.32
same,promoter activity interaction Z-score,[1]; [32],-0.112 ± 0.29
same,promoter activity interaction Z-score,[1]; [33],0.00303 ± 0.77
same,promoter activity interaction Z-score,[1]; [34],-0.21 ± 0.23
same,promoter activity interaction Z-score,[1]; [35],-0.312 ± 0.055
same,promoter activity interaction Z-score,[1]; [36],0.167 ± 0.52
same,promoter activity interaction Z-score,[1]; [37],-0.375 ± 0.025
same,promoter activity interaction Z-score,"[1]; 117.2 µg/ml, genetic background: Δrob",-0.278 ± 0.012
same,promoter activity interaction Z-score,"[1]; 117.2 µg/ml, genetic background: ΔsoxS",0.0661 ± 0.25
same,promoter activity interaction Z-score,[2]; [24],0.304 ± 0.29
same,promoter activity interaction Z-score,[2]; [25],0.3765 ± 0.00083
same,promoter activity interaction Z-score,[2]; [26],0.103 ± 0.22
same,promoter activity interaction Z-score,[2]; [27],0.259 ± 0.025
same,promoter activity interaction Z-score,[2]; [28],0.16 ± 0.016
same,promoter activity interaction Z-score,[2]; [29],0.41 ± 0.022
same,promoter activity interaction Z-score,[2]; [30],0.118 ± 0.27
same,promoter activity interaction Z-score,[2]; [31],0.258 ± 0.2
same,promoter activity interaction Z-score,[2]; [32],0.085 ± 0.049
same,promoter activity interaction Z-score,[2]; [33],-0.158 ± 0.041
same,promoter activity interaction Z-score,[2]; [34],-0.0769 ± 0.035
same,promoter activity interaction Z-score,[2]; [35],-0.0326 ± 0.017
same,promoter activity interaction Z-score,[2]; [36],0.965 ± 0.34
same,promoter activity interaction Z-score,[2]; [37],0.558 ± 0.15
